{"source": "PubChem BioAssay (NCATS)", "key": {"[1]": {"assay": "Viability qHTS for spleen associated tyrosine kinase inhibitor (SYKi) naive MV4-11 cells (AID 1963823); note: nearly all actives have a fitted effect of over 40% in size", "details": "MV4-11 AML viability, CellTiter-Glo luminescence, 72 h; series mostly up to 45 µM", "procedure,_shortened": "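Luminescence from CellTiter-Glo, developed 10 min at room temperature, gave viability of MV4-11 cells never exposed to SYK inhibitor. Cells (500/well) had been incubated with compounds for 72 hr under standard culture conditions.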"}, "[2]": {"assay": "Viability qHTS for spleen associated tyrosine kinase inhibitor (SYKi) drug resistant MV4-11 cells (AID 1963824); note: nearly all actives have a fitted effect of over 35% in size", "details": "SYKi-resistant MV4-11 viability, CellTiter-Glo, 72 h; series mostly up to 45 µM", "procedure,_shortened": "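CellTiter-Glo luminescence, read 10 min after reagent addition, reports viability after a 72 hr compound exposure. Cells are an MV4-11 line made resistant to SYK inhibition, seeded at 500 per well onto compound-containing plates.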"}}, "note": "Several values for one entry are separate records, joined by “and”; a condition that tells them apart may be missing. Identical values can stand only once. Records with an inconclusive call do not appear. Entries that show only a call come without a potency. Activity calls are given as the source filed them. Calls come from the whole dose curve; as a rule, active = well fitted cell-killing curve with a large enough effect; inconclusive = small, poorly fitted or top-dose-only effect, or effect the other way; inactive = no such curve, though single readings can be large or run the other way. Potency is the fitted concentration of half-maximal effect."}
{"smiles": "COC(=O)CC1CC(c2ccc(O)cc2)=NO1", "note": "(stereo not given)", "values": [{"measurement": "Potency", "setting": "[1]", "value": "inactive"}, {"measurement": "Potency", "setting": "[2]", "value": "inactive"}]}
{"smiles": "N#Cc1cc(-c2n[nH]c(-c3ccncc3)n2)ccn1", "values": [{"measurement": "Potency", "setting": "[1]", "value": "inactive"}, {"measurement": "Potency", "setting": "[2]", "value": "inactive"}]}
{"smiles": "CC(=O)c1[nH]cc(CCC(=O)O)c1CC(=O)O", "values": [{"measurement": "Potency", "setting": "[1]", "value": "0.231 µM (active)"}, {"measurement": "Potency", "setting": "[2]", "value": "inactive"}]}
{"smiles": "C/C=C(\\C)[C@@H]1C(C)=C[C@@H]2[C@H]([C@@H]1/C=C/C=C/C(=O)O)[C@@H](C)CC[C@@H]2O", "values": [{"measurement": "Potency", "setting": "[1]", "value": "6.4 µM (active)"}, {"measurement": "Potency", "setting": "[2]", "value": "3.6 µM (active)"}]}
{"smiles": "C=C(C(=O)O)[C@@H]1CC[C@@]2(C)CC[C@@H](O)C(=C)C2C1", "note": "(stereo not given in full)", "values": [{"measurement": "Potency", "setting": "[1]", "value": "inactive"}, {"measurement": "Potency", "setting": "[2]", "value": "inactive"}]}
{"smiles": "C[C@@H]1O[C@@H](O[C@H]2[C@@H]3C=CO[C@@H](O[C@@H]4O[C@H](CO)[C@@H](O)[C@H](O)[C@H]4O)[C@@H]3[C@@]3(CO)O[C@@H]23)[C@H](O)[C@H](OC(=O)/C=C/c2ccc(O)c(O)c2)[C@H]1O", "values": [{"measurement": "Potency", "setting": "[1]", "value": "inactive"}, {"measurement": "Potency", "setting": "[2]", "value": "inactive"}]}
{"smiles": "CNC(=O)c1ccc2cc([C@@]3(O)CCn4cncc43)ccc2c1", "values": [{"measurement": "Potency", "setting": "[1]", "value": "inactive"}, {"measurement": "Potency", "setting": "[2]", "value": "inactive"}]}
{"smiles": "CC(=O)c1ccc2c(c1)C(O)C(C(C)(C)O)O2", "note": "(stereo not given)", "values": [{"measurement": "Potency", "setting": "[1]", "value": "inactive"}, {"measurement": "Potency", "setting": "[2]", "value": "inactive"}]}
{"smiles": "Cn1nccc1Nc1nccc(-c2ccn([C@H](CO)c3ccc(Cl)c(F)c3)c(=O)c2)n1", "values": [{"measurement": "Potency", "setting": "[1]", "value": "7.31 µM (active)"}, {"measurement": "Potency", "setting": "[2]", "value": "4.61 µM (active) and 6.61 µM (active)"}]}
{"smiles": "CCOC(=O)CCNc1cc(N2CCc3ccccc3CC2)nc(-c2cccnc2)n1", "values": [{"measurement": "Potency", "setting": "[1]", "value": "inactive"}, {"measurement": "Potency", "setting": "[2]", "value": "14.6 µM (active)"}]}
